Bioassay records (PubChem)
TROY signal inh – blocks TROY-dependent signaling in reporter cells; actives 0.98% (n = 360,000); inhibition, % at 10 µM; Q293 LMP1-TROYcd NF-kB luciferase reporter, 4 h;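 active = compounds whose plate-normalised and pattern-corrected inhibition of the luciferase reporter signal at the single screening dose is 50% or more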
MITF TRPM1 inh – reduces MITF-dependent TRPM1 promoter luciferase signal | SK-MEL-5 TRPM1 promoter luciferase, 24 h | inhibition, % at 12.5 µM | actives 0.83% (n = 330,000);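 active = mean inhibition across replicates of 60% or more, whatever share of single replicates reaches that level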
TWEAK-Fn14 inh – inhibitors of TWEAK-Fn14 interaction signaling; TWEAK-stimulated Fn14 reporter cells, luciferase luminescence, 8 h; inhibition, % at 10 µM; actives 2% (n = 360,000); AID 1159606; in the data active = inhibition above about 50%
Shn3 3UTR inh – reduces Shn3 3'UTR luciferase signal in osteoblasts. AID 588674. inhibition, % at 12.5 µM. actives 0.52% (n = 360,000). Clone20 osteoblast Shn3 3'UTR firefly luciferase, 24 h;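 active = mean inhibition of at least 75% with every replicate also reaching 75%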;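 also: 0% = median of neutral control wells and 100% = pilot-screen positive control compound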
EBV LMP1 NFkB – reduces LMP1-driven NF-kappaB luciferase signal; LMP1-induced NF-kappaB luciferase reporter cells, luminescence; inhibition, % at 12.5 µM; actives 0.69% (n = 350,000); AID 504558; in the data active = inhibition above about 41%;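 also: 0% = neutral control wells and 100% = reference inhibitor control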
Peg3 promoter – inhibitors of Peg3 promoter; HeLa PEG-Prom luciferase reporter, luminescence, overnight; inhibition, % at 20 µM; actives 1.7% (n = 360,000);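 active = inhibition of at least 50% at 20 µM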
* = called active by the depositor; x = not tested or not shown; ! = not confirmed by another sample. A selection: hits, their analogues and other compounds. The true share with any hit is near 4.1%.

SMILES | TROY signal inh | MITF TRPM1 inh | TWEAK-Fn14 inh | Shn3 3UTR inh | EBV LMP1 NFkB | Peg3 promoter
Cc1cc(C)n(C(=O)N(c2ccccc2)c2ccccc2)n1 | 2 | 10 | 3 | 7 | -3 | 33
CCOC(=O)C1=C(c2ccccc2)NC(=O)NC1c1ccc(O)c(Cl)c1 (stereo unspecified) | 8 | 9 | 73* | 2 | -6 | 28
CSc1ncccc1C(=O)OCC(=O)C(C)(C)C | 3 | -4 | 14 | -18 | 2 | 6
Cc1ncc(C(O)c2ccccc2)n1Cc1ccccc1 (stereo unspecified) | 7 | x | -9 | 22 | 3 | -15
CN(C)CCCNC(=O)C[C@H]1C[C@H](C(=O)N2CCCCC2)[C@@]2(C)c3[nH]c4cc(-c5ccco5)ccc4c3CCN2C1=O | -19 | -19 | -18 | -26 | -4 | 65*
COc1ccc(C(=O)O/N=C(\N)c2ccccc2)cc1 | 42 | -44 | 82* | -3 | 6 | 31
COc1ccc2nc3n(c(=O)c2c1)-c1ncccc1C(=O)NC3Cc1ccccc1 (stereo unspecified) | -9 | x | -2 | 3 | -4 | 14
COc1cc(-c2cc(C(=O)Nc3cccc(C(C)=O)c3)c3ccccc3n2)cc(OC)c1OC | 9 | -7 | 60* | 23 | 11 | 38
COc1ccc(C(c2c(C)n(C)n(-c3ccccc3)c2=O)c2c(C)n(C)n(-c3ccccc3)c2=O)c(OC)c1OC | -2 | 24 | -6 | -10 | 80* | 8
O=S(=O)(C(=CNc1ccccc1)S(=O)(=O)c1ccccc1)c1ccccc1 | -7 | 5 | -6 | 2 | -2 | 12
COc1ccc(NC(=O)NC23CC4(C)CC(C)(CC(C)(C4)C2)C3)cc1 | 20 | 8 | -1 | -1 | -8 | 21
CCC(=O)Nc1nc(-c2cc([N+](=O)[O-])cs2)cs1 | -8 | -33 | 1 | -16 | 2 | -112
COc1ccc(/C=C/C(=O)c2ccc([N+](=O)[O-])o2)cc1 | -4 | x | 54* | 50 | -51 | 101*
O=C(Nc1cnc2ccccn2c1=O)c1ccc(Cl)cc1Cl | 73* | 33 | 82* | 16 | 44* | 46
O=c1oc2ccccc2cc1-c1nc2ccccc2o1 | 0 | -45 | 20 | -72 | -26 | -182
CCCCOCCCNC(=S)Nc1ccc(S(=O)(=O)N2CCOCC2)cc1 | 17 | 0 | -3 | 10 | 8 | 13
CCCCCCCCCCOC(=O)Cn1c(COc2ccc(Cl)cc2)[n+](C)c2ccccc21 | 43 | 28 | 19 | 96* | 7 | 98*
Cc1ccccc1C(=O)NC1CCN(C(=O)NC2CCCCC2)CC1 | 3 | -6 | 53* | 5 | 7 | -4
C[C@H](CO)N1C[C@H](C)[C@H](CN(C)S(=O)(=O)c2ccc(F)cc2)OCc2cnnn2CCCC1=O | 7 | x | 102* | -10 | 2 | 2
C[C@H]1CN([C@@H](C)CO)C(=O)CCCn2nncc2CO[C@@H]1CN(C)C(=O)Nc1cccc2ccccc12 | 48 | x | 53* | -2 | 3 | -12
Cc1cc(C(=O)COC(=O)c2ccccc2NCCO)c(C)n1CC1CCCO1 (stereo unspecified) | 40 | 13 | 62* | -23 | 5 | -99
Cc1c(C(=O)Nc2ccc(S(=O)(=O)Nc3ncccn3)cc2)oc2ccc(F)cc12 | -29 | -13 | 16 | 2 | x | -2
O=C(Oc1ccc(Cl)c2cccnc12)c1cccc([N+](=O)[O-])c1 | 5 | 19 | 21 | 55 | -5 | 18
COc1cc(NC(=S)NCCC(c2ccccc2)c2ccccc2)c(OC)cc1Cl | 53* | -11 | 30 | 2 | -7 | 53*
O=C(CCCNC(=O)c1ccc(Cl)cc1)Nc1ccc(S(=O)(=O)Nc2ncccn2)cc1 | 7 | -3 | -9 | -11 | -9 | 7
SMILES | TROY signal inh | MITF TRPM1 inh | TWEAK-Fn14 inh | Shn3 3UTR inh | EBV LMP1 NFkB | Peg3 promoter
CN1CCN(c2cc(-c3cc(O)c4ncccc4c3)ccn2)CC1 | -2 | 50 | -2 | 36 | 22 | 41
Cc1ccc(S(=O)(=O)CCC(=O)OCC(=O)Nc2cc(S(=O)(=O)N3CCOCC3)ccc2C)cc1 | -7 | -10 | -2 | 88* | 4 | -4
COCC1CCN(C(=O)c2cc(COc3ccc(F)cc3Cl)on2)C1 (stereo unspecified) | -47 | x | 94* | -18 | -5 | -195
O=C(Nc1ccc(Cl)c(Cl)c1)Nc1ccc(N2CCCC2)c(S(=O)(=O)Nc2ccccc2Cl)c1 | 21 | 73* | 68* | 98* | 39 | 58*
NC(c1csc(NC(=O)Nc2ccccc2)n1)C1CCCCC1 (stereo unspecified) | -13 | x | -2 | -20 | x | 48
Cc1ccc(-c2ccc(=O)n(CC(=O)NCCN3CCCCC3C)n2)cc1 (stereo unspecified) | 9 | 1 | 15 | -3 | 1 | 7
Cc1ccccc1OCc1n(CC(=O)OC2CC(C)CCC2C(C)C)c2ccccc2[n+]1C (stereo unspecified) | 64* | 97*! | 83*! | 6 | -4 | 102*
COc1cc(NCCCCCCN)c2ncccc2c1OC | -1 | 8 | 27 | 7 | 56* | -6
C#CCOCCOCCOCCNc1nc(N2CCN(C(=O)CCCCCCCCCCNC(=O)[C@H](CO)n3cc(CCCSC)nn3)CC2)nc(N2CCN(C(=O)CCCCCCCCCCNC(=O)[C@H](CCCN=C(N)N)n3cc(C[C@@H](C)CC)nn3)CC2)n1 | -2 | 89* | -9 | 10 | 0 | 0
Cc1ccc(/C=N/Nc2nc3ccccc3[nH]2)s1 | -57 | -36 | 50* | -27 | -118 | -241
COc1cc(OC)cc(-c2cc(N)n(S(=O)(=O)c3cccc4nsnc34)n2)c1 | 6 | 7 | -5 | 11 | 0 | 27
CCc1ccc2c(c1)NC(=O)C2(C)Cc1ccccc1 (stereo unspecified) | 6 | x | 12 | 3 | x | -6
COc1ccc(-c2cc(=Nc3ccc(C(=O)O)cc3)c3cc(C)ccc3o2)cc1 | -17 | -60 | 72* | -28 | -15 | -357
NC(Cc1ccc(F)cc1)c1csc(NC(=O)NC(c2ccccc2)c2ccccc2)n1 (stereo unspecified) | 23 | x | 12 | 39 | x | 96*
Cc1ccccc1CC(=O)NC1CCCCCC1 | -21 | -4 | 87* | 18 | -2 | -6
COc1cc(/C=N/n2cnnc2)ccc1OC(=O)c1cccnc1 | 42 | -1 | 4 | 2 | -4 | 17
COc1cccc(NC(=O)c2cc(-c3ccccn3)nc3ccccc23)c1 | -10 | -2 | 7 | -7 | -3 | 22
Cc1ccc(CN2C(=O)CCC2C(=O)NCCCN2CCC(C)CC2)cc1 (stereo unspecified) | 13 | -6 | -18 | -66 | 50* | 6
CCN(CC)S(=O)(=O)c1ccc2c(c1)nc(SCC(=O)NC1CC1)n2-c1ccccc1OC | x | -7 | 61* | 11 | 0 | 12
